High-throughput results from PubChem.
Shown are actives, neighbours in structure and some others; about 4% of the full set was active somewhere.
KKLEB cytotox: cytotoxicity in KKLEB CF airway cells, primary screen, cytotoxicity control for CF NF-kB inhibitor project, cell-based, uHTS, fluorescence assay plates | activity change (cytotoxicity), % at 5 µM | actives 0.36% (n = 360,000) | KKLEB CF airway cells viability, ATPlite luminescence, overnight; active compounds read low; cells stimulated with P. aeruginosa culture filtrate;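 active means corrected activity change at or below -50% at 5 µM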
TROY signal inh: inhibitors of TROY-driven NF-kB signaling, primary screen, Q293 LMP1-TROYcd cells, NF-kB luciferase, uHTS | actives 0.98% (n = 360,000) | inhibition, % at 10 µM | Q293 LMP1-TROYcd NF-kB luciferase reporter, 4 h | AID 1347056, 2019;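 active means compounds whose plate-normalised and pattern-corrected inhibition of the luciferase reporter signal at the single screening dose is 50% or more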
TWEAK-Fn14 inh: inhibitors of TWEAK-Fn14 signaling, primary screen, luciferase reporter cells, uHTS | TWEAK-stimulated Fn14 reporter cells, luciferase luminescence, 8 h | inhibition, % at 10 µM | actives 2% (n = 360,000); in the data active means inhibition above about 50%
Peg3 promoter: Peg3 promoter-driven luciferase inhibitors, primary screen, cell-based, HeLa, luciferase luminescence; HeLa PEG-Prom luciferase reporter, overnight; inhibition, % at 20 µM; actives 1.7% (n = 360,000); AID 588405, 2011;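 active means inhibition of at least 50% at 20 µM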
CF NFkB block: inhibitors of PAF-induced NF-kB signaling, primary screen, cell-based, GFP fluorescence, uHTS; KKLEB NF-kB-GFP reporter, GFP fluorescence overnight; inhibition, % at 5 µM; actives 0.86% (n = 360,000);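 active means at least 50% inhibition at 5 µM, scaled per plate between neutral and stimulator controls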;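 further: PAF is a Pseudomonas aeruginosa culture filtrate used as stimulus; plate controls were PAF-stimulated DMSO wells for no effect and unstimulated DMSO wells for full effect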
HIF-2a block: HIF-2a reporter inhibitors, primary screen, luminescence, 786-0 RCC cells; 786-0 RCC cells HIF-2a reporter, luciferase luminescence, overnight; inhibition, % at 18.8 µM; actives 0.72% (n = 360,000);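 active means inhibition of the luminescence signal of 40% or more relative to plate controls, in a single-dose primary screen at 18.75 µM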
Starred values were filed as active, the others as inactive; · = not tested or not shown.

SMILES	KKLEB cytotox	TROY signal inh	TWEAK-Fn14 inh	Peg3 promoter	CF NFkB block	HIF-2a block
Cn1c(=O)c2sccc2n(Cc2cccc(Br)c2)c1=O	-17	3	13	-235	15	10
O=C(Nc1ccccc1Cl)C1CCCN(S(=O)(=O)c2cccc3cccnc23)C1 (stereo not given)	12	6	-9	1	-9	21
Cc1ccc(-c2nn(CC(=O)NCc3cc(-c4nn(C)c(=O)c5ccccc45)ccc3C)c(=O)c3ccccc23)cc1	8	7	24	70*	0	2
C=CCn1c(SCC(=O)Nc2ccccc2OC)nc2c([nH]c3ccccc32)c1=O	-57*	19	-2	7	55*	15
NS(=O)(=O)c1ccc(N/N=C/c2cn(-c3ccccc3)nc2-c2cccs2)c([N+](=O)[O-])c1	-82*	-11	-1	-1	88*	0
COC(=O)C(C)(C(=O)OC)c1ccc([N+](=O)[O-])cn1	14	-9	10	5	-5	16
CC(C)OCCCNC1=C(Cl)C(=O)c2ccccc2C1=O	-24	-21	-12	-230	7	64*
O=C(NC(=S)Nc1nc2c(s1)CCCC2)c1ccccc1	-52*	23	30	-163	44	-222
COC(=O)C[C@@H]1CC[C@H](NC(=O)Nc2ccc(OC)cc2)[C@@H](CO)O1	·	·	·	·	·	-9
Cc1ccc2c(COC(=O)C3=COCCO3)cc(=O)oc2c1	-14	30	81*	22	4	-63
CCC(=NCc1ccco1)c1c(C(F)(F)F)[nH]n(-c2nc3ccccc3s2)c1=O	2	-29	87*	-374	-13	-50
C[C@H]1CNC(=O)c2c(C(=O)Nc3ccc(CNC(=O)OC(C)(C)C)cc3)ncn21	14	16	-8	42	-12	-8
CCCN=C1N(C)C[C@@H]2[C@@H]3C(=O)N(C)C(=O)[C@@H]3[C@](C)(C(=O)OC)N12	6	8	13	-9	-6	10
Cc1[nH]n(-c2ccccc2)c(=O)c1N=Nc1cccc(C(=O)O)c1	6	-48	58*	64*	-10	64*
CN(C)CCn1c(SCc2ccccc2C#N)nc2c(sc3ccccc32)c1=O	2	-36	19	-33	9	-43
CC(C)C(=O)NC(c1cccs1)c1cc([N+](=O)[O-])c2cccnc2c1O (stereo not given)	-5	1	2	56*	9	15
COc1ccc(N(CC(=O)NC2CCCCC2C)S(=O)(=O)c2c(C)nn(C)c2C)cc1 (stereo not given)	10	-11	-13	1	3	8
CC1Cc2nc(SCC(=O)Nc3ccc4c(c3)OCCO4)n(C)c(=O)c2S1 (stereo not given)	-5	71*	42	13	-8	-3
CCCCCCCCN1C(=O)[C@H](CC(=O)NCC2CCCCC2)C[C@@]2(C(=O)OCC)CCC=C12	·	·	·	·	·	-10
Cc1csc(=O)n1CCC(=O)OCC(=O)c1ccc(Br)cc1	1	-35	-1	7	3	0
O=C(Nc1cccc(/C=C/c2nc3ccccc3c(=O)[nH]2)c1)c1ccccc1Cl	-10	38	72*	-13	3	-232
CC(=O)C1=C(c2ccc(Br)cc2)C(=O)c2ccccc2C1=O	-12	57*	103*	96*	81*	30
O=C(CSc1nc2ccccc2[nH]1)N/N=C/c1ccncc1	-7	57*	-31	4	17	12
N=c1c2c(ncn1Cc1ccco1)Oc1c(ccc3ccccc13)C2c1ccccc1 (stereo not given)	-31	12	56*	80*	34	-51
Cc1cc(C2=NNC(=NC3CCCCC3)SC2)c(C)n1-c1c(C)n(C)n(-c2ccccc2)c1=O	7	4	-13	1	-15	7
C#CCn1c(=NC(=O)c2cc(-c3cccs3)nc3ccccc23)sc2cc(S(N)(=O)=O)ccc21	-56*	9	-5	30	37	30
O=C(c1ccco1)N1CCN(S(=O)(=O)c2ccc(Cl)cc2)CC1	14	6	-9	8	1	15
NC(=S)n1[nH]c(-c2ccc([N+](=O)[O-])cc2)c(N=Nc2ccc(Cl)cc2)c1=O	-24	53*	54*	21	-18	-44
